The values below come from PubChem BioAssay (EPA / NIEHS).

Structures are written as SMILES. Activity calls are given as the source filed them. How the source made its calls: active means hit-call score of the fitted dose curve at least 0.9, where 1 is the maximum; inactive means score below 0.9.

Details in all cases: mRNA level, 48 h; actives raise or lower the signal
Read-out in test [1]: ATP-citrate lyase (ACLY), ACLY (gene 47)
The test is described as follows: LTEA_HepaRG_ACLY: Life Technologies and Expression Analysis (LTEA) Assay for ATP-citrate lyase (ACLY) using HepaRG (AID 2283466). The procedure, abridged: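 HepaRG, 48 h exposure, 8-pt half-log dilutions (top 100 uM), 0.5% DMSO. Readout: ACLY mRNA, TaqMan qRT-PCR, housekeeping-normalized (ACTB/GAPDH/POLR2A). Bidirectional curve fit vs DMSO.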

Read-out in test [2]: Peroxisomal acyl-coenzyme A oxidase 1 (ACOX1) gene, ACOX1 (gene 51)
The test is described as follows: LTEA_HepaRG_ACOX1: Life Technologies and Expression Analysis (LTEA) Assay for Peroxisomal acyl-coenzyme A oxidase 1 (ACOX1) gene using HepaRG (AID 2283467). The procedure, abridged: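 Measured by qRT-PCR against three housekeeping genes: ACOX1 transcript change in human HepaRG cells after 48 h dosing. Concentrations ran up to 100 uM in half-log steps. Curves were fitted bidirectionally relative to 0.5% DMSO.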

Read-out in test [3]: Alkaline Phosphatase, Placental (ALPP) gene, ALPP (gene 250)
The test is described as follows: LTEA_HepaRG_ALPP: Life Technologies and Expression Analysis (LTEA) Assay for Alkaline Phosphatase, Placental (ALPP) gene using HepaRG (AID 2283468). The procedure, abridged: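 HepaRG cells plated 48 h, then exposed in duplicate for 48 h in serum-free induction medium to 8-point half-log series from 100 uM in 0.5% DMSO. ALPP mRNA by TaqMan qRT-PCR, normalized to ACTB/GAPDH/POLR2A; bidirectional fit versus DMSO.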

Read-out in test [4]: Bcl-2 (BAD) gene, BAD (gene 572)
Kind of test: LTEA_HepaRG_BAD: Life Technologies and Expression Analysis (LTEA) Assay for Bcl-2 (BAD) gene using HepaRG (AID 2283469). The procedure, abridged:
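BAD transcript change, measured by qRT-PCR against three housekeeping genes and fitted in both directions relative to 0.5% DMSO, after 48 h chemical treatment of human HepaRG liver cells at concentrations up to 100 uM.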

Read-out in test [5]: Bcl-2 (BAX) gene, BAX (gene 581)
The test is described as follows: LTEA_HepaRG_BAX: Life Technologies and Expression Analysis (LTEA) Assay for Bcl-2 (BAX) gene using HepaRG (AID 2283470). The procedure, abridged:
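Differentiated human HepaRG cells, plated 48 h then switched to serum-free induction medium, were exposed 48 h to 8 half-log concentrations up to 100 uM in 0.5% DMSO; BAX mRNA measured by qRT-PCR, normalized to ACTB, GAPDH, POLR2A.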

Read-out in test [6]: adenosine kinase (ADK) gene, ADK (gene 132)
The test is described as follows: LTEA_HepaRG_ADK: Life Technologies and Expression Analysis (LTEA) Assay for adenosine kinase (ADK) gene using HepaRG (AID 2283471). An outline of the steps:
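ADK expression quantified by qRT-PCR, normalised to three housekeeping genes, after 48 h exposure of HepaRG cells to eight concentrations (top 100 uM, half-log steps, duplicate, 0.5% DMSO). Up- or down-regulation fitted relative to vehicle.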

Read-out in test [7]: Alpha-fetoprotein (AFP) gene, AFP (gene 174)
The test is described as follows: LTEA_HepaRG_AFP: Life Technologies and Expression Analysis (LTEA) Assay for Alpha-fetoprotein (AFP) gene using HepaRG (AID 2283472). An outline of the steps: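 Human HepaRG cells plated 48 h, then switched to serum-free induction medium and exposed in duplicate for 48 h to 8-point half-log series from 100 uM in 0.5% DMSO. AFP mRNA by qRT-PCR, normalized to ACTB, GAPDH, POLR2A; bidirectional fit versus DMSO.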

Read-out in a further test: BCL2L11 (gene 10018)
Kind of test: LTEA_HepaRG_BCL2L11: Life Technologies and Expression Analysis (LTEA) Assay for Bcl-2 (BCL2L11) gene using HepaRG (AID 2283473). An outline of the steps:
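Differentiated human HepaRG cells were exposed 48 h in serum-free induction medium to eight half-log concentrations up to 100 uM in 0.5% DMSO, in duplicate. BCL2L11 mRNA was quantified by TaqMan qRT-PCR, normalized to ACTB, GAPDH and POLR2A; induction or repression fitted versus DMSO.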

Read-out in test [8]: Apolipoprotein A-V (APOA5) gene, APOA5 (gene 116519)
The test is described as follows: LTEA_HepaRG_APOA5: Life Technologies and Expression Analysis (LTEA) Assay for Apolipoprotein A-V (APOA5) gene using HepaRG (AID 2283474). The procedure, abridged:
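Differentiated HepaRG cells in serum-free induction medium, exposed 48 h in duplicate to eight half-log concentrations topping at 100 uM (0.5% DMSO). APOA5 mRNA by Fluidigm TaqMan qRT-PCR, normalized to ACTB, GAPDH and POLR2A; bidirectional fit versus DMSO.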

Read-out in test [9]: Apoptosis regulator Bcl-2 (Homo sapiens) (UniProt P10415)
The test is described as follows: LTEA_HepaRG_BCL2: Life Technologies and Expression Analysis (LTEA) Assay for Bcl-2 gene using HepaRG (AID 2283475). The procedure, abridged: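 Differentiated HepaRG cells in serum-free induction medium were exposed for 48 h to eight half-log concentrations up to 100 uM in 0.5% DMSO, in duplicate. BCL2 mRNA was quantified by TaqMan qRT-PCR normalised to ACTB, GAPDH and POLR2A, with bidirectional fitting versus DMSO.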

Sequence of Apoptosis regulator Bcl-2 (Homo sapiens) (P10415 whole entry, looked up): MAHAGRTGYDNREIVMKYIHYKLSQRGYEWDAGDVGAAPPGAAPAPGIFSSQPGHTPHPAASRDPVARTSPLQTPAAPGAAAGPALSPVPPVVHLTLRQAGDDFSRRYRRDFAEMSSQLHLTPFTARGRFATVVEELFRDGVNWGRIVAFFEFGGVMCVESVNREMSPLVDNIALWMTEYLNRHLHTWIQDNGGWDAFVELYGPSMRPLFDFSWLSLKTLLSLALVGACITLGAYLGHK

`Cc1cc(C)cc(C)c1`: the compound was classed as inactive in [1], in test [2], in test [3], in [4], in test [5] and in test [6]. Further, the compound was called inactive (in [7]; with BCL2L11 (gene 10018); in test [8]; in test [9]).
For the compound `CC(C)(C)c1ccccc1O`, the call in test [1], in test [2], in [3], in test [4], in test [5] and in test [6] was inactive. The outcome (in test [7]; with BCL2L11 (gene 10018); in [8]; in [9]) was inactive.
Consider `Oc1c(Cl)cc(Cl)cc1Cl`, for which the result in test [1], in test [2], in test [3], in [4], in test [5] and in test [6] was inactive. Further, the compound was classed as inactive (in [7]; with BCL2L11 (gene 10018); in test [8]; in test [9]).
As to `Oc1cc(Cl)c(Cl)cc1Cl`, the result in [1], in [2], in [3], in test [4], in test [5] and in test [6] was inactive. Besides, the compound was called inactive (in test [7]; in the test with BCL2L11 (gene 10018); in test [8]; in [9]).
On to `O=C(O)C1(c2ccc3c(c2)OC[C@H](Cc2ccc(-c4ccccc4)cc2)[C@H]3O)CCCC1`, for which the AC50 (usually the concentration at which the activity in the assay is half-maximal) is 82.4 µM (active) in test [1], 91.7 µM (active) in test [2] and 66.2 µM (active) in test [5]. In addition, the result (in test [3]; in test [4]; in test [6]; in test [7]; with BCL2L11 (gene 10018); in test [8]) was inactive. Besides, the result in test [9] was inactive.
On to `Clc1cccc(Cl)c1`, for which the compound was called inactive in [1], in test [2], in test [3], in test [4], in test [5] and in test [6]. For the same compound, the compound was called inactive (in [7]; in the test with BCL2L11 (gene 10018); in test [8]; in test [9]).
For the compound `N#Cc1cccnc1`, the result in [1], in test [2], in test [3], in test [4], in test [5] and in test [6] was inactive. Besides, the call (in test [7]; with BCL2L11 (gene 10018); in [8]; in test [9]) was inactive.
Consider `Clc1cccc(Cl)c1Cl`, for which the compound was classed as inactive in test [1], in test [2], in test [3], in test [4], in test [5] and in test [6]. For the same compound, the outcome (in test [7]; with BCL2L11 (gene 10018); in test [8]; in test [9]) was inactive.
Consider `CN(C)C(=S)S`, for which the call in [1], in test [2], in test [3], in test [4], in test [5] and in test [6] was inactive. Moreover, the outcome (in [7]; with BCL2L11 (gene 10018); in test [8]; in test [9]) was inactive.
Consider `O=C(N[C@H]1CN2CCC1CC2)c1ccc2c(c1)OCCO2`, for which the compound was classed as inactive in [1], in [2], in test [3], in [4], in test [5] and in [6]. Moreover, the outcome (in [7]; with BCL2L11 (gene 10018); in test [8]; in test [9]) was inactive.
As to `COc1ccccc1N`, the outcome in test [1], in [2], in test [3], in test [4], in test [5] and in [6] was inactive. Also, the outcome (in test [7]; with BCL2L11 (gene 10018); in test [8]; in test [9]) was inactive.
For the compound `CC(C)O.CC(C)O.OCCN(CCO)CCO.OCCN(CCO)CCO.[Ti]`, the call in test [1], in test [2], in test [3], in [4], in test [5] and in test [6] was inactive. Moreover, the result (in test [7]; with BCL2L11 (gene 10018); in test [8]; in [9]) was inactive.
`CCCCCCCCCCCCc1cccc(S(=O)(=O)O)c1`: the compound was classed as inactive in [1], in test [2], in [3], in test [4], in test [5] and in test [6]. Moreover, the compound was classed as inactive (in [7]; in the test with BCL2L11 (gene 10018); in test [8]; in test [9]).
With `OCCN(CCO)CCO`, the call in test [1], in test [2], in test [3], in [4], in test [5] and in [6] was inactive. For the same compound, the compound was classed as inactive (in test [7]; in the test with BCL2L11 (gene 10018); in test [8]; in test [9]).
